Calls of active or inactive are those of the source. Rule for the calls: active = hit-call score of the fitted dose curve at least 0.9, where 1 is the maximum; inactive = score below 0.9.
Legend:
Conditions in all cases: mRNA level, 48 h; actives raise or lower the signal
[1] = read-out: Cyclin D1 (CCND1), CCND1 (gene 595); experiment: LTEA_HepaRG_CCND1: Life Technologies and Expression Analysis (LTEA) Assay for Cyclin D1 (CCND1) using HepaRG (AID 2283451);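 for AC50: TaqMan qRT-PCR transcript level normalised to ACTB GAPDH and POLR2A housekeeping genes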
In short: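 Expression change is measured by qRT-PCR in HepaRG cells after 48 h treatment across eight concentrations topping at 100 uM, with duplicate wells and DMSO (0.5%) serving as baseline for bidirectional fitting.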

[2] = read-out: catalase (CAT), CAT (gene 847); experiment: LTEA_HepaRG_CAT: Life Technologies and Expression Analysis (LTEA) Assay for catalase (CAT) using HepaRG (AID 2283452);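 for AC50: TaqMan qRT-PCR signal normalized to ACTB GAPDH and POLR2A housekeeping genes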
In short: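 Differentiated HepaRG cells in serum-free induction medium were dosed 48 h in duplicate, eight half-log concentrations from 100 uM in 0.5% DMSO. Transcript measured by TaqMan qRT-PCR, normalised to ACTB/GAPDH/POLR2A, fitted bidirectionally against DMSO.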

[3] = read-out: flavin-containing dimethylaniline monooxygenases 3 (FMO3), FMO3 (gene 2328); experiment: LTEA_HepaRG_FMO3: Life Technologies and Expression Analysis (LTEA) Assay for flavin-containing dimethylaniline monooxygenases 3 (FMO3) using HepaRG (AID 2283453)
In short: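 Differentiated HepaRG cells in serum-free induction medium, exposed 48 h in duplicate to 8 half-log concentrations up to 100 uM in 0.5% DMSO. FMO3 mRNA by qRT-PCR, normalized to ACTB, GAPDH, POLR2A; bidirectional fit vs DMSO.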

[4] = read-out: Cytochrome P450 (CYP1A1), CYP1A1 (gene 1543); experiment: LTEA_HepaRG_CYP1A1: Life Technologies and Expression Analysis (LTEA) Assay for Cytochrome P450 (CYP1A1) using HepaRG (AID 2283454)
In short: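 Using HepaRG cultures with 0.5% DMSO as vehicle, eight-concentration exposures (max 100 uM) lasted 48 h. Transcript levels were measured by TaqMan qRT-PCR and normalized to ACTB, GAPDH and POLR2A.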

[5] = read-out: CFLAR gene, CFLAR (gene 8837); experiment: LTEA_HepaRG_CFLAR: Life Technologies and Expression Analysis (LTEA) Assay for CFLAR gene using HepaRG (AID 2283455)
In short: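 HepaRG cells were plated for 48 h, switched to serum-free induction medium, then exposed in duplicate for 48 h to 8 concentrations (top 100 uM, half-log steps, 0.5% DMSO). CFLAR mRNA was measured by qRT-PCR, normalized to ACTB, GAPDH and POLR2A.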

[6] = read-out: Forkhead box O1 (FOXO1), FOXO1 (gene 2308); experiment: LTEA_HepaRG_FOXO1: Life Technologies and Expression Analysis (LTEA) Assay for Forkhead box O1 (FOXO1) using HepaRG (AID 2283456)
In short: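 Differentiated human HepaRG cells in serum-free induction medium were exposed in duplicate for 48 h to eight half-log concentrations (top 100 uM, 0.5% DMSO). FOXO1 mRNA was measured by TaqMan qRT-PCR, normalised to ACTB, GAPDH and POLR2A, and fitted bidirectionally against DMSO.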

[7] = read-out: growth arrest and DNA damage 45 (GADD45A), GADD45A (gene 1647); experiment: LTEA_HepaRG_GADD45A: Life Technologies and Expression Analysis (LTEA) Assay for growth arrest and DNA damage 45 (GADD45A) using HepaRG (AID 2283458)
In short: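 Cells plated and cultured 48 h, switched to serum-free induction medium, then dosed for 48 h (100 uM top, half-log dilutions, 0.5% DMSO). RNA was isolated and transcript measured by Fluidigm qRT-PCR.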

[8] = read-out: Forkhead box O3 (FOXO3), FOXO3 (gene 2309); experiment: LTEA_HepaRG_FOXO3: Life Technologies and Expression Analysis (LTEA) Assay for Forkhead box O3 (FOXO3) using HepaRG (AID 2283459)
In short: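 Differentiated human HepaRG cells in serum-free induction medium were exposed in duplicate for 48 h to eight half-log concentrations up to 100 uM in 0.5% DMSO. FOXO3 mRNA was quantified by qRT-PCR, normalized to ACTB, GAPDH and POLR2A, with bidirectional fitting versus DMSO.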

[9] = read-out: ABC Transporter (ABCB1), ABCB1 (gene 5243); experiment: LTEA_HepaRG_ABCB1: Life Technologies and Expression Analysis (LTEA) Assay for ABC Transporter (ABCB1) using HepaRG (AID 2283460)
In short: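 Differentiated human HepaRG cells, plated 48 h then switched to serum-free induction medium, were exposed in duplicate to eight half-log concentrations up to 100 uM in 0.5% DMSO for 48 h. ABCB1 mRNA was measured by TaqMan qRT-PCR, normalized to ACTB/GAPDH/POLR2A.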

[10] = read-out: growth arrest and DNA damage 45 (GADD45B), GADD45B (gene 4616); experiment: LTEA_HepaRG_GADD45B: Life Technologies and Expression Analysis (LTEA) Assay for growth arrest and DNA damage 45 (GADD45B) using HepaRG (AID 2283461)
In short: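 Human HepaRG monolayers receive chemicals for 48 h at eight half-log concentrations, highest 100 uM, in 0.5% DMSO. Expression is measured by TaqMan qRT-PCR and normalized to ACTB, GAPDH and POLR2A.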

[11] = read-out: ABC Transporter (ABCC3), ABCC3 (gene 8714); experiment: LTEA_HepaRG_ABCC3: Life Technologies and Expression Analysis (LTEA) Assay for ABC Transporter (ABCC3) using HepaRG (AID 2283462)
In short: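 Transcriptional change of ABCC3 in HepaRG after 48 h treatment, determined by qRT-PCR normalized to endogenous controls. Concentrations spanned eight half-log steps to 100 uM in 0.5% DMSO.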

[12] = read-out: ABC Transporter (ABCB11), ABCB11 (gene 8647); experiment: LTEA_HepaRG_ABCB11: Life Technologies and Expression Analysis (LTEA) Assay for ABC Transporter (ABCB11) using HepaRG (AID 2283463)
In short: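 Differentiated human HepaRG cells were exposed for 48 h in serum-free induction medium to eight half-log concentrations up to 100 uM in 0.5% DMSO. ABCB11 mRNA was quantified by qRT-PCR, normalized to ACTB, GAPDH and POLR2A, and fitted bidirectionally versus DMSO.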

[13] = read-out: ABC Transporter (ABCC2), ABCC2 (gene 1244); experiment: LTEA_HepaRG_ABCC2: Life Technologies and Expression Analysis (LTEA) Assay for ABC Transporter (ABCC2) using HepaRG (AID 2283464)
In short: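 After plating and 48 h culture, HepaRG medium is replaced with serum-free induction medium and chemicals are added (8 concentrations, max 100 uM, 0.5% DMSO) for 48 h. Total RNA then undergoes qRT-PCR for ABCC2 with housekeeping normalization.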

[14] = read-out: Broad substrate specificity ATP-binding cassette transporter ABCG2 (Homo sapiens) (UniProt Q9UNQ0); experiment: LTEA_HepaRG_ABCG2: Life Technologies and Expression Analysis (LTEA) Assay for ABC Transporter (ABCG2) using HepaRG (AID 2283465)
In short: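 Differentiated HepaRG cells in serum-free induction medium were exposed for 48 h, in duplicate, to eight half-log concentrations up to 100 uM in 0.5% DMSO. ABCG2 mRNA was measured by TaqMan qRT-PCR, normalized to ACTB, GAPDH and POLR2A, and fitted bidirectionally versus DMSO.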

[15] = read-out: ATP-citrate lyase (ACLY), ACLY (gene 47); experiment: LTEA_HepaRG_ACLY: Life Technologies and Expression Analysis (LTEA) Assay for ATP-citrate lyase (ACLY) using HepaRG (AID 2283466)
In short: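 Differentiated human HepaRG cells in serum-free induction medium exposed 48 h, in duplicate, to eight half-log concentrations from 100 uM top in 0.5% DMSO; ACLY mRNA measured by qRT-PCR, normalized to ACTB, GAPDH, POLR2A, fitted bidirectionally versus DMSO.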

[16] = read-out: Peroxisomal acyl-coenzyme A oxidase 1 (ACOX1) gene, ACOX1 (gene 51); experiment: LTEA_HepaRG_ACOX1: Life Technologies and Expression Analysis (LTEA) Assay for Peroxisomal acyl-coenzyme A oxidase 1 (ACOX1) gene using HepaRG (AID 2283467)
In short: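 Differentiated human HepaRG cells were exposed in duplicate for 48 h in serum-free induction medium to eight half-log concentrations up to 100 uM in 0.5% DMSO. ACOX1 mRNA was then quantified by TaqMan qRT-PCR, normalized to ACTB, GAPDH and POLR2A.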

[17] = read-out: Alkaline Phosphatase, Placental (ALPP) gene, ALPP (gene 250); experiment: LTEA_HepaRG_ALPP: Life Technologies and Expression Analysis (LTEA) Assay for Alkaline Phosphatase, Placental (ALPP) gene using HepaRG (AID 2283468)
In short: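 Using human liver HepaRG cells, chemicals are tested in duplicate over 48 h at half-log concentrations topping at 100 uM; phenobarbital 1 mM serves as induction control. ALPP mRNA change by qRT-PCR, bidirectional fit against vehicle.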

[18] = read-out: Bcl-2 (BAD) gene, BAD (gene 572); experiment: LTEA_HepaRG_BAD: Life Technologies and Expression Analysis (LTEA) Assay for Bcl-2 (BAD) gene using HepaRG (AID 2283469)
In short: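 Differentiated human HepaRG cells in serum-free induction medium were exposed in duplicate for 48 h to eight concentrations (top 100 uM, half-log steps, 0.5% DMSO). BAD mRNA was quantified by qRT-PCR normalised to ACTB, GAPDH and POLR2A, with bidirectional fitting versus DMSO.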

[19] = read-out: Bcl-2 (BAX) gene, BAX (gene 581); experiment: LTEA_HepaRG_BAX: Life Technologies and Expression Analysis (LTEA) Assay for Bcl-2 (BAX) gene using HepaRG (AID 2283470)
In short: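 HepaRG (human liver), 48 h exposure, duplicate wells. 8-pt curve, half-log from 100 uM, 0.5% DMSO. BAX transcript by TaqMan qRT-PCR; ACTB/GAPDH/POLR2A normalization; gain or loss vs DMSO baseline.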

Sequence of Broad substrate specificity ATP-binding cassette transporter ABCG2 (Homo sapiens) (Q9UNQ0 whole entry, looked up): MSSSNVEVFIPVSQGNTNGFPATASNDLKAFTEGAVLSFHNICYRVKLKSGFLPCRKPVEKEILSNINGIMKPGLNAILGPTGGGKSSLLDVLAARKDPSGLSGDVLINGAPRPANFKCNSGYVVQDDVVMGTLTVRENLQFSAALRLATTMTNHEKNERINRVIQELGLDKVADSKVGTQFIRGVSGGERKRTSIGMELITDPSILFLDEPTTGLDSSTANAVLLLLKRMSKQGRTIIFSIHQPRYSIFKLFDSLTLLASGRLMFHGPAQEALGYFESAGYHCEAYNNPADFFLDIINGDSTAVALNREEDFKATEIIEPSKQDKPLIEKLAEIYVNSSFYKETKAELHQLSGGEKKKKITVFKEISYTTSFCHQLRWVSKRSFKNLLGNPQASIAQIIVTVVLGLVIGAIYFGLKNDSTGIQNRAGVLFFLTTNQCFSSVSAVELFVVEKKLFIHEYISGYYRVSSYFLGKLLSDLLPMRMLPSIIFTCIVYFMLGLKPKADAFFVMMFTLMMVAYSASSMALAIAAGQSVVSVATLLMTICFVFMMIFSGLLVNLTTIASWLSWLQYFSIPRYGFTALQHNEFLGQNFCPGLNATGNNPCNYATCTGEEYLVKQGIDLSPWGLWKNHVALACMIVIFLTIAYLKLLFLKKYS

C#CC(O)C(CC)CCCC (stereo not given)
outcome [1]: inactive
outcome [2]: inactive
outcome [3]: inactive
AC50 [4]: 73.1 µM (active)
outcome [5]: inactive
outcome [6]: inactive
outcome [7]: inactive
outcome [8]: inactive
outcome [9]: inactive
outcome [10]: inactive
outcome [11]: inactive
outcome [12]: inactive
outcome [13]: inactive
outcome [14]: inactive
outcome [15]: inactive
outcome [16]: inactive
outcome [17]: inactive
outcome [18]: inactive

c1ccc2occc2c1
outcome [1]: inactive
outcome [2]: inactive
outcome [3]: inactive
outcome [4]: inactive
outcome [5]: inactive
outcome [6]: inactive
outcome [7]: inactive
outcome [8]: inactive
outcome [9]: inactive
outcome [10]: inactive
outcome [11]: inactive
outcome [12]: inactive
outcome [13]: inactive
outcome [14]: inactive
outcome [15]: inactive
outcome [16]: inactive
outcome [17]: inactive
outcome [18]: inactive
outcome [19]: inactive

CC(=O)CC(c1ccccc1)c1c(O)c2ccccc2oc1=O (stereo not given)
outcome [1]: inactive
outcome [2]: inactive
outcome [3]: inactive
outcome [4]: inactive
outcome [5]: inactive
outcome [6]: inactive
outcome [7]: inactive
outcome [8]: inactive
outcome [9]: inactive
outcome [10]: inactive
outcome [11]: inactive
outcome [12]: inactive
outcome [13]: inactive
outcome [14]: inactive
AC50 [15]: 50 µM (active)
outcome [16]: inactive
outcome [17]: inactive
outcome [18]: inactive
outcome [19]: inactive

CCOCCOCCO
outcome [1]: inactive
outcome [2]: inactive
outcome [3]: inactive
outcome [4]: inactive
outcome [5]: inactive
outcome [6]: inactive
outcome [7]: inactive
outcome [8]: inactive
outcome [9]: inactive
outcome [10]: inactive
outcome [11]: inactive
outcome [12]: inactive
outcome [13]: inactive
outcome [14]: inactive
outcome [15]: inactive
outcome [16]: inactive
outcome [17]: inactive
outcome [18]: inactive
outcome [19]: inactive

CN(C)C(=O)NC1(c2ccccc2)CCN(CCC[C@]2(c3ccc(Cl)c(Cl)c3)CCCN(C(=O)c3ccccc3)C2)CC1
AC50 [1]: 22.7 µM (active)
AC50 [2]: 18.8 µM (active)
AC50 [3]: 18.8 µM (active)
outcome [4]: inactive
outcome [5]: inactive
AC50 [6]: 18.7 µM (active)
AC50 [7]: 12.5 µM (active)
outcome [8]: inactive
outcome [9]: inactive
AC50 [10]: 20.3 µM (active)
outcome [11]: inactive
AC50 [12]: 23.6 µM (active)
AC50 [13]: 19.4 µM (active)
outcome [14]: inactive
outcome [15]: inactive
outcome [16]: inactive
AC50 [17]: 24 µM (active)
outcome [18]: inactive

Oc1ccccc1O
outcome [1]: inactive
outcome [2]: inactive
outcome [3]: inactive
outcome [4]: inactive
outcome [5]: inactive
outcome [6]: inactive
outcome [7]: inactive
outcome [8]: inactive
outcome [9]: inactive
outcome [10]: inactive
outcome [11]: inactive
outcome [12]: inactive
outcome [13]: inactive
outcome [14]: inactive
outcome [15]: inactive
outcome [16]: inactive
outcome [17]: inactive
outcome [18]: inactive
outcome [19]: inactive

CC(C)OC(=O)C(C)(C)Oc1ccc(C(=O)c2ccc(Cl)cc2)cc1
outcome [1]: inactive
outcome [2]: inactive
outcome [3]: inactive
AC50 [4]: 50 µM (active)
outcome [5]: inactive
outcome [6]: inactive
AC50 [7]: 0.0536 µM (active)
outcome [8]: inactive
outcome [9]: inactive
outcome [10]: inactive
outcome [11]: inactive
outcome [12]: inactive
outcome [13]: inactive
outcome [14]: inactive
outcome [15]: inactive
outcome [16]: inactive
outcome [17]: inactive
outcome [18]: inactive
